Bioassay records as filed in PubChem.
IL-1B inflam inh – blocks inflammasome-driven IL-1 beta release; AID 743279; activity change, % at 57.5 µM; 360,000 tested, 4.7% active; THP-1 LPS/ATP IL-1B secretion, AlphaLISA, 16 h; stronger effect = lower value; in the data active = activity change below about -50%; inconclusive = mostly about -30% to -49%
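THP-1 cells pretreated 1 hr with compounds (up to 57.5 uM final), then stimulated with LPS (250 ng/mL final) plus ATP (1.25 mM final); secreted IL-1B measured by AlphaLISA after 16 hr, decreased signal indicating inhibition.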
DT40 TDP1 CPT – DT40-hTDP1 cell growth loss with CPT. chicken DT40 Tdp1-/-;hTDP1 cells + 20 nM CPT, ATP luminescence, 48 h. Potency, µM (doses to about 46.2 µM), actives largely listed as inhibitors. 420,000 tested, 12% active; also: nearly all actives have a fitted effect of over 55% in size
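Chicken DT40 Tdp1-/- cells complemented with human TDP1, 400 cells/well, exposed to compounds plus 20 nM camptothecin for at least 48 h at 37 C; viability read as ATP content by CellTiter-Glo luminescence.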
LDHA block – blocks human lactate dehydrogenase A | purified LDHA, NADH/diaphorase-resazurin fluorescence; stronger effect = lower value | activity change, % (values are at about 110 or 230 µM) | 480,000 tested, 0.15% active | P00338 | AID 1347041; in the data active = activity change below about -30%; inconclusive = mostly about -25% to -30%
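Enzyme activity of human lactate dehydrogenase 5 (2 nM; 0.06 mM NADH, 0.2 mM pyruvate, 5 min, RT) is measured via a resazurin/diaphorase fluorescence readout of residual NADH.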
RORgamma inh – ROR gamma (mouse) transcription inhibition. P51450. Drosophila S2 Gal4-RORgamma UAS-luciferase reporter, 20 h. Potency, µM (titrated, usually from 53.6 µM), hits mostly inhibitors. 310,000 tested, 5.4% active; also: nearly all actives have a fitted effect of over 60% in size
Target sequence (P51450 whole entry, looked up, the tested form may be a part): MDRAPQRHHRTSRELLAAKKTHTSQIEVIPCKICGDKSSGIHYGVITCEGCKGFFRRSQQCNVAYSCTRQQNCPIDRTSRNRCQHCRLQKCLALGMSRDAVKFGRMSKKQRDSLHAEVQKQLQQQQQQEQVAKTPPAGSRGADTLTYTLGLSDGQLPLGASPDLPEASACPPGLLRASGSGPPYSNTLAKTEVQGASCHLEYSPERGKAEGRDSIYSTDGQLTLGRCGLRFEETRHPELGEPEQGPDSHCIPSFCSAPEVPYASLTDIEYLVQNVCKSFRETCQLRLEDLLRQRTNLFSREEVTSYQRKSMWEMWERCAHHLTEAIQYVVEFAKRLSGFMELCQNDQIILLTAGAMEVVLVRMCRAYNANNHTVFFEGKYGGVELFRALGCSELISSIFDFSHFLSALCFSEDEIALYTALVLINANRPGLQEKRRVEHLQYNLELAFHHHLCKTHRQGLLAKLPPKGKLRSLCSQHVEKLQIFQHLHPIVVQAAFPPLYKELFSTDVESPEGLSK
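ROR gamma transcriptional activity was tracked as Gal4-UAS luciferase output in stably transfected Drosophila Schneider cells, with compound added 1 hr before 700 uM copper sulfate induction and a 20 hr ambient-temperature incubation.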
VP16 counter – counter-screen for ROR gamma inhibitors: Gal4-VP16 reporter | Drosophila S2 Gal4-VP16 UAS-luciferase, luminescence, 20 h | Potency, µM (titrated, usually from 53.6 µM), most hits filed as inhibitors | 310,000 tested, 3.5% active | AID 2546;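 also: Gal4-VP16 expression switched on by copper sulfate through the metallothionein promoter; nearly all actives have a fitted effect of over 50% in size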
DT40 TDP1 no CPT – qHTS for Inhibitors of human tyrosyl-DNA phosphodiesterase 1 (TDP1): qHTS in cells in absence of CPT; DT40 Tdp1-/- hTDP1 cells, no CPT, ATP luminescence, 48 h; AID 686978, 2013; 420,000 tested, 15% active; Potency, µM (series often up to 46.2 µM), actives largely listed as inhibitors; also: nearly all actives have a fitted effect of over 55% in size
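Camptothecin absent (DMSO only). Human TDP1-complemented DT40 knockout cells, 400 cells/well, 37 °C for minimum 48 hr; ATP measured via CellTiter-Glo, 30 min dark incubation, luminescence.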
Of the large screens only hits and unclear results are named; the others gave an inactive call. An excerpt weighted towards active compounds, which were near 18% of everything screened. Unless noted, calls follow the shape of the dose curve; as a rule, active = well fitted curve in the direction sought with a large enough effect; inconclusive = small, poorly fitted or top-dose-only effect, or another doubt; inactive = no such curve, though single readings can be large; an effect the other way counts as inactive or inconclusive.

CSCCNC(=O)c1ccc(OC2CCN(S(=O)(=O)N(C)C)CC2)cc1	none
O=C(NC1CCCC1)c1cc(COc2ccc3ncccc3c2)on1	DT40 TDP1 CPT 3.66µM, RORgamma inh inconclusive, VP16 counter 5.01µM, DT40 TDP1 no CPT 2.06µM
Cc1cccc(N2CCN(C(=O)CCCCCn3c(=S)[nH]c4ccc(N5CCOCC5)cc4c3=O)CC2)c1C	DT40 TDP1 CPT 16µM, RORgamma inh 7.1µM, VP16 counter 11µM, DT40 TDP1 no CPT 6.5µM
CCOc1ccc(CN2CCN(c3ncnc4sc5c(c34)CC(C)CC5)CC2)cc1 (configuration not stated)	DT40 TDP1 no CPT inconclusive (no result: IL-1B inflam inh, RORgamma inh, VP16 counter)
Cc1ccc(S(=O)(=O)N2CCN(C(=O)n3ccnc3)CC2)cc1	DT40 TDP1 CPT 0.65µM, DT40 TDP1 no CPT 12µM (no result: RORgamma inh, VP16 counter)
Cc1ccc(C)c(NC(=S)N2CCC(c3nc4ccccc4s3)CC2)c1	DT40 TDP1 CPT inconclusive, RORgamma inh 2.8µM, VP16 counter 6.3µM
COc1ccc(OC)c(NC(=O)Cn2cnc3sc(C)c(S(=O)(=O)N4CCN(c5ccccc5OC)CC4)c3c2=O)c1	DT40 TDP1 CPT 21µM, DT40 TDP1 no CPT inconclusive (no result: IL-1B inflam inh, RORgamma inh, VP16 counter)
Cc1ccc(S(=O)(=O)N2CCC(C(=O)N3CCC(CCc4ccccc4)CC3)CC2)c(C)c1	none (no result: IL-1B inflam inh, DT40 TDP1 CPT, RORgamma inh, VP16 counter, DT40 TDP1 no CPT)
CCN(CCCCO)c1nc(C)nc2c1c(C)c(C)n2-c1c(C)cc(C)cc1C	RORgamma inh 11µM, VP16 counter inconclusive (no result: IL-1B inflam inh, DT40 TDP1 CPT, LDHA block, DT40 TDP1 no CPT)
Cc1ccc(/C=C(\C#N)C(=O)NC2CCCC2)o1	none (no result: IL-1B inflam inh, DT40 TDP1 CPT, RORgamma inh, VP16 counter, DT40 TDP1 no CPT)
CCn1c(CCl)nc2cc(S(=O)(=O)N3CCOCC3)ccc21	IL-1B inflam inh -100.7, DT40 TDP1 CPT 7.31µM, DT40 TDP1 no CPT 2.91µM (no result: RORgamma inh, VP16 counter)
Cc1cc(NC(=O)CS(=O)(=O)c2cn(Cc3ccc(F)cc3)c3ccccc23)no1	DT40 TDP1 CPT 21µM, RORgamma inh inconclusive, VP16 counter inconclusive, DT40 TDP1 no CPT 10µM
CCN(CC)CC(=O)Nc1ccc2c(c1)Nc1ccccc1CC2	DT40 TDP1 CPT inconclusive, RORgamma inh inconclusive, DT40 TDP1 no CPT 16µM
COc1ccc(C2CC(=O)C=C(Nc3ccc(F)cc3F)C2)cc1 (configuration not stated)	none (no result: IL-1B inflam inh, DT40 TDP1 CPT, RORgamma inh, VP16 counter, DT40 TDP1 no CPT)
Cc1ccc(SCCNC(=O)c2ccc(C)c(S(=O)(=O)Nc3ccccc3C)c2)cc1	IL-1B inflam inh -67.4, DT40 TDP1 CPT inconclusive, RORgamma inh inconclusive, DT40 TDP1 no CPT 22.4µM
CCC(C)[C@H](NC(=O)NCc1ccccc1F)C(=O)O (some centres not stated)	none (no result: IL-1B inflam inh, DT40 TDP1 CPT, RORgamma inh, VP16 counter, DT40 TDP1 no CPT)
O=C(O)c1ccccc1NC(c1ccccc1)c1ccc2cccnc2c1O (configuration not stated)	DT40 TDP1 CPT 14.6µM, DT40 TDP1 no CPT inconclusive (no result: RORgamma inh, VP16 counter)
O=C(NCCc1cn2ccccc2n1)c1ccccc1F	none
CCNc1nc(C)c2cc(Br)c(=O)n(CC)c2n1	DT40 TDP1 CPT 3.7µM, DT40 TDP1 no CPT 2.9µM
COc1ccc(OC)c(NC(=O)c2nc3ccccc3nc2N2CCCCC2)c1	none (no result: IL-1B inflam inh, DT40 TDP1 CPT, RORgamma inh, VP16 counter, DT40 TDP1 no CPT)
Cc1ccc(C(=O)NCCN(C)C)cc1C	none
COc1ccccc1CNC(=O)c1ccc(C(C)(C)C)cc1	none (no result: IL-1B inflam inh, DT40 TDP1 CPT, RORgamma inh, VP16 counter, DT40 TDP1 no CPT)
CC(=O)Nc1ccc(S(=O)(=O)N2CCN(C(=O)N3CCOCC3)CC2)cc1	none
COc1cc(C(c2nnnn2C2CCCC2)N2CCc3ccccc3C2)ccc1O (configuration not stated)	DT40 TDP1 CPT inconclusive, DT40 TDP1 no CPT 11.6µM
Cc1ccc(Nc2nc(N)c(C(=O)c3c(C)[nH]c4ccccc34)s2)c(C)c1	none (no result: IL-1B inflam inh, DT40 TDP1 CPT, RORgamma inh, VP16 counter, DT40 TDP1 no CPT)
CC1Cc2cc(S(=O)(=O)NCCC(=O)NCc3ccco3)ccc2N1C(=O)C1CC1 (configuration not stated)	none (no result: IL-1B inflam inh, DT40 TDP1 CPT, RORgamma inh, VP16 counter, DT40 TDP1 no CPT)
COCCN(Cc1cc2cc(C)ccc2nc1Cl)C(=O)Nc1ccccc1C	IL-1B inflam inh -70, DT40 TDP1 CPT 16µM, DT40 TDP1 no CPT 16µM
